Drawing on PubChem BioAssay (NCI), this text covers growth for 8 compounds.

Test systems include HCT-15 colon; HT29 colon; SNB-75 CNS; SNB-19 CNS; U251 CNS; PC-3 prostate; SK-MEL-5 melanoma; UACC-62 melanoma; LOX IMVI melanoma; SK-MEL-28 melanoma; EKVX NSCLC; SN12C renal; UO-31 renal; TK-10 renal; ACHN renal; CAKI-1 renal; A498 renal; CCRF-CEM leukemia; MOLT-4 leukemia.
Assay in all cases: NCI-60 one-dose screen, 48 h (100 = growth as untreated, 0 = no growth, -100 = all killed)
What all share (conditions): 10 µM unless noted

About 83,000 compounds went through this panel and 20% of them were active in at least one assay; those are over-represented in the sample as a whole.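 Note: values are percent growth. 100 is the growth of untreated cells, values between 100 and 0 indicate rising inhibition; between -100 and 0 indicates cell death.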 Values without a mark were called inactive. Activity calls are given as the source filed them. Rule for the calls: active = growth percent below 10; inactive = the rest.

Regarding `COc1cc2nccc(Oc3ccc(NC(=O)C4(C(=O)Nc5ccc(F)cc5)CC4)cc3)c2cc1OC`, the growth was 5.75% (active) in the test with HCT-15 colon; -19.1% (active) in the test on HT29 colon; -18.9% (active) in the test with SNB-75 CNS; 29.9% with SNB-19 CNS; 25.1% in the test with U251 CNS; 20.8% in the test on PC-3 prostate. Further, the growth is 3.39% (active) with SK-MEL-5 melanoma; -12.2% (active) with UACC-62 melanoma; -71.2% (active) in the test on LOX IMVI melanoma; 1.37% (active) in the test with SK-MEL-28 melanoma; 23.4% in the test with EKVX NSCLC; 9.57% (active) with SN12C renal. Also, the growth in the test on UO-31 renal is -19.2% (active); in the test with TK-10 renal, 15.1%; in the test with ACHN renal, 4.85% (active); in the test with CAKI-1 renal, -14.9% (active); in the test with A498 renal, -44.2% (active); in the test on CCRF-CEM leukemia, 19.1%. In addition, the growth in the test on MOLT-4 leukemia is 11.6%.

Take `CN1CCN(CCOc2cc(OC3CCOCC3)c3c(Nc4c(Cl)ccc5c4OCO5)ncnc3c2)CC1`: the growth in the test with HCT-15 colon was 54.6%; in the test with HT29 colon, 7.45% (active); in the test on SNB-75 CNS, -17.7% (active); in the test with SNB-19 CNS it was 54.6%; in the test on U251 CNS, 67.3%; in the test with PC-3 prostate, 71%. The growth is 87.4% in the test with SK-MEL-5 melanoma; 99.6% in the test on UACC-62 melanoma; 15.5% in the test with LOX IMVI melanoma; 104% with SK-MEL-28 melanoma; 43.8% in the test on EKVX NSCLC; 46.1% in the test on SN12C renal. In addition, the growth was 17.7% in the test with UO-31 renal; 5.06% (active) with TK-10 renal; 12.5% in the test with ACHN renal; 21.7% in the test on CAKI-1 renal; 49.4% in the test with A498 renal; 84.3% in the test on CCRF-CEM leukemia. The growth in the test on MOLT-4 leukemia was 56.2%.

Take `N[C@@H]1CCCN(c2c(/C=C3\SC(=O)NC3=O)cccc2-c2ccccc2)C1`: the growth is 63.9% in the test with HCT-15 colon; 55% with HT29 colon; -14.1% (active) in the test with SNB-75 CNS; 1.97% (active) with SNB-19 CNS; 13.9% in the test with U251 CNS; 47.5% with PC-3 prostate. Besides, the growth was 55% in the test on SK-MEL-5 melanoma; 62.2% in the test with UACC-62 melanoma; 72.6% with LOX IMVI melanoma; 73.8% in the test with SK-MEL-28 melanoma; 62.6% in the test on EKVX NSCLC; 65% in the test with SN12C renal. Further, the growth in the test on UO-31 renal is 31.9%; with TK-10 renal it was 78.6%; in the test on ACHN renal, 73.2%; in the test on CAKI-1 renal, 73.6%; in the test with A498 renal, 75%; in the test with CCRF-CEM leukemia, 55.3%. Also, the growth with MOLT-4 leukemia is 31.1%.

`COc1cc(N2CCC(N3CCN(C)CC3)CC2)ccc1Nc1ncnc(Nc2ccccc2S(=O)(=O)C(C)C)n1`: the growth in the test on HCT-15 colon is 103%; in the test on HT29 colon, 84.1%; with SNB-75 CNS, 101%; in the test on SNB-19 CNS, 98.6%; in the test on U251 CNS it was 101%; in the test with PC-3 prostate it was 93.7%. Besides, the growth is 110% in the test with SK-MEL-5 melanoma; 102% with UACC-62 melanoma; 103% in the test with LOX IMVI melanoma; 105% in the test with SK-MEL-28 melanoma; 105% in the test with EKVX NSCLC; 107% in the test with SN12C renal. Moreover, the growth in the test with UO-31 renal was 98.7%; in the test with TK-10 renal, 108%; with ACHN renal it was 98.5%; in the test on CAKI-1 renal, 104%; in the test with A498 renal, 114%; in the test on CCRF-CEM leukemia, 92.9%. The growth in the test with MOLT-4 leukemia was 89.9%.

Regarding `CCN1CCN(Cc2ccc(Cc3ncc(F)c(-c4cc(F)c5nc(C)n(C(C)C)c5c4)n3)nc2)CC1`, the growth with HCT-15 colon was 32.9%; in the test on HT29 colon, 13.2%; in the test on SNB-75 CNS, 21.2%; in the test on SNB-19 CNS, 47.8%; with U251 CNS, 45.7%; in the test on PC-3 prostate it was 38.7%. The growth was 34.2% in the test with SK-MEL-5 melanoma; 69.1% in the test with UACC-62 melanoma; -80.4% (active) with LOX IMVI melanoma; 64.4% in the test with SK-MEL-28 melanoma; 59.6% with EKVX NSCLC; 48.9% in the test on SN12C renal. The growth in the test with UO-31 renal was 11.8%; in the test with TK-10 renal, 35.1%; in the test with ACHN renal it was 27.3%; in the test on CAKI-1 renal, 24%; in the test with A498 renal, 34.5%; with CCRF-CEM leukemia it was 22.3%. Besides, in the test with MOLT-4 leukemia, the growth is 13.4%.

`O=C(NC1CCNCC1)c1[nH]ncc1NC(=O)c1c(Cl)cccc1Cl`: the growth in the test on HCT-15 colon is 72.7%; with HT29 colon, -26.7% (active); with SNB-75 CNS, -40.7% (active); in the test with SNB-19 CNS, 12.5%; in the test with U251 CNS it was 4.47% (active); with PC-3 prostate, 5.97% (active). Also, the growth was -12.8% (active) with SK-MEL-5 melanoma; -41.9% (active) with UACC-62 melanoma; 8.93% (active) with LOX IMVI melanoma; -14.5% (active) in the test with SK-MEL-28 melanoma; 52.5% with EKVX NSCLC; 12.7% in the test with SN12C renal. In addition, the growth is 70.6% with UO-31 renal; 25.8% in the test on TK-10 renal; 66.5% with ACHN renal; 45.4% in the test with CAKI-1 renal; -25.3% (active) in the test on A498 renal; 11.2% in the test with CCRF-CEM leukemia. Also, the growth with MOLT-4 leukemia was 5.67% (active).

For `Cc1cc(Oc2ccccc2)ccc1Nc1ncnc2ccc(-c3cnc(Cl)c(NS(C)(=O)=O)c3)cc12`, the growth with HCT-15 colon is 21.6%; in the test on HT29 colon, 15.8%; in the test on SNB-75 CNS, 0.0921% (active); with SNB-19 CNS, 32.4%; in the test on U251 CNS, 29.4%; in the test with PC-3 prostate it was 25.3%. The growth was -25.3% (active) in the test with SK-MEL-5 melanoma; 10.5% in the test with UACC-62 melanoma; -3.68% (active) in the test on LOX IMVI melanoma; 7.7% (active) with SK-MEL-28 melanoma; 21.3% with EKVX NSCLC; 35.6% in the test on SN12C renal. For the same compound, the growth with UO-31 renal is 3.47% (active); in the test with TK-10 renal it was 4.28% (active); with ACHN renal, 30.4%; in the test on CAKI-1 renal, 2.11% (active); with A498 renal, -30.8% (active); in the test with CCRF-CEM leukemia, 21.2%. The growth with MOLT-4 leukemia is -0.671% (active).

As to `CC(=O)NCC(=O)N1[C@@H]2CC[C@H]1c1ccc(Nc3ncc(C(F)(F)F)c(NC4CCC4)n3)cc12`, the growth in the test on HCT-15 colon is 26.8% [2.5 µM]; in the test with HT29 colon it was 14.1% [2.5 µM]; in the test on SNB-75 CNS it was 19.7% [2.5 µM]; in the test on SNB-19 CNS, 73.9% [2.5 µM]; in the test with U251 CNS, 56.2% [2.5 µM]; with PC-3 prostate, 57.2% [2.5 µM]. In addition, the growth with SK-MEL-5 melanoma was 58.1% [2.5 µM]; with UACC-62 melanoma it was 56.3% [2.5 µM]; in the test on LOX IMVI melanoma it was 22% [2.5 µM]; in the test with SK-MEL-28 melanoma it was 70.8% [2.5 µM]; in the test on EKVX NSCLC, 69.1% [2.5 µM]; with SN12C renal, 37.8% [2.5 µM]. The growth in the test with UO-31 renal is 2.84% [2.5 µM] (active); in the test on TK-10 renal, 43.7% [2.5 µM]; in the test with ACHN renal, 38.6% [2.5 µM]; in the test with CAKI-1 renal, 20.5% [2.5 µM]; in the test on A498 renal, 14.7% [2.5 µM]; with CCRF-CEM leukemia, 40.2% [2.5 µM]. The growth in the test with MOLT-4 leukemia is 20% [2.5 µM].
